# Results filed as inconclusive are left out. Active and inactive are the calls of the source. Calls come from the whole dose curve; as a rule, active = well fitted inhibition curve with a large enough effect; inconclusive = small, poorly fitted or top-dose-only effect; inactive = no such curve, though single readings can be large or run the other way.
# Test system: Zika virus NS2B-NS3 protease (linked construct)
# Test: Primary screen NINDS Rhodamine qHTS for Zika virus inhibitors (AID 1347160); note: nearly all actives have a fitted effect of over 55% in size
# Conditions: purified NS2B-NS3 protease, Rhodamine110 substrate fluorescence; series mostly up to 57.1 µM; activity change, negative = inhibition: at the top concentration
# Outline: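 Each compound, titrated, sat 15 min with 25 nM linked protease before 1.5 microM Rhodamine110 substrate went in. Fluorescence gain over the next 15 min, in pH 8.0 Tris with Tween 20, gave Hill-fitted curves.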
# % is set by controls: 0 for no effect and ±100 for the full control effect; potency is the fitted concentration of half-maximal effect.
SMILES,outcome,"activity change, negative = inhibition",Potency
COc1cc([C@@H]2Oc3c(OC)cc(CCCO)cc3[C@@H]2CO[C@@H]2O[C@H](CO)[C@@H](O)[C@H](O)[C@H]2O)ccc1O,inactive [at 33.1 µM],–,–
CC(C)CC(=O)OC[C@H]1O[C@@](COC(=O)CC(C)C)(O[C@H]2O[C@H](CO)[C@@H](O)[C@H](O)[C@H]2O)[C@@H](OC(=O)CC(C)C)[C@@H]1OC(=O)CC(C)C,inactive [at 15.1 µM],–,–
CC(C)C1=CC2=CCC3[C@](C)(CCC[C@@]3(C)C(=O)O)C2CC1=O (some centres undefined),–,-12.3% [at 33.1 µM] (inactive),–
CCc1c(CC(N)=O)c2cc(OCCCP(=O)(O)O)ccc2n1Cc1ccccc1,–,-23.3% (inactive),–
CC1=CC(=O)C2C(C)(C)CCCC2(C)C12CCC1(COC(=O)C1)O2 (centres undefined),–,-13.2% [at 33.1 µM] (inactive),–
CC1CCC2C(C(=O)O)=CC3CC(C)(C)CC132 (centres undefined),–,–,25.1 µM (active)
COc1cc(C(O)C(CO)Oc2ccc(CCCO[C@@H]3O[C@@H](C)[C@H](O)[C@@H](O)[C@H]3O)cc2OC)ccc1O (some centres undefined),–,-23.8% [at 33.1 µM] (inactive),–
CC1(C)C(=O)C(C)(C)c2cc(C(=O)Nc3ccc(C(=O)O)cc3)ccc21,–,-4.75% (inactive),–
C=C1CCC2[C@@](C)(C=O)CCC[C@]2(C)[C@H]1CC/C(C)=C/CO (some centres undefined),–,-5.18% (inactive),–
C/C=C(\C)C(=O)O[C@H]1[C@H](O)[C@]2(COC(C)=O)[C@H](O)C[C@]3(C)C(=CCC4[C@@]5(C)CC[C@H](O[C@@H]6O[C@H](C(=O)O)[C@@H](O[C@@H]7O[C@H](CO)[C@@H](O)[C@H](O)[C@H]7O)[C@H](O)[C@H]6O[C@@H]6O[C@H](CO)[C@@H](O)[C@H](O)[C@H]6O)[C@](C)(CO)C5CC[C@]43C)[C@@H]2CC1(C)C (some centres undefined),inactive [at 15.1 µM],–,–
CC(=O)O[C@@H]1[C@H]2[C@@H](OC(=O)c3ccccc3)[C@@H](C)C[C@]2(O)[C@H](OC(C)=O)[C@@]2(C)[C@@H]3CC(C)(C)C(=O)[C@]3(OC(C)=O)C[C@@]12C,–,-5.8% [at 15.1 µM] (inactive),–
CC[C@@H](c1ccc(F)c(F)c1)n1c(C(=O)OC)c(-c2ccno2)[nH]c1=S,–,-23.8% (inactive),–
C[C@H]1[C@H](C)CC[C@]2(C(=O)O[C@@H]3O[C@H](CO)[C@@H](O)[C@H](O)[C@H]3O)CC[C@]3(C(=O)O)C(=CCC4[C@@]5(C)CC[C@H](O[C@@H]6O[C@H](CO)[C@@H](O)[C@H](O)[C@H]6O)C(C)(C)C5CC[C@]43C)[C@H]12 (some centres undefined),–,-20% [at 15.1 µM] (inactive),–
C=C1CCC2C(OC(=O)C2(O)COC(C)=O)C2C(=C)C(O)CC12 (centres undefined),–,-5.88% [at 33.1 µM] (inactive),–
CC(=O)O[C@H]1C[C@@H]2[C@]3(CC[C@]4(C)[C@@H](C5(C)CCC(C(C)(C)O)O5)[C@@H](O)C[C@@]24C)C[C@@]32CC[C@H](O[C@@H]3OC[C@@H](O)[C@H](O)[C@H]3O)C(C)(C)[C@H]12 (some centres undefined),–,-12.1% [at 15.1 µM] (inactive),–
CCC(C)/C=C(C)/C=C/C1=CC2=C(Cl)C(=O)C(C)(OC(C)=O)C(=O)C2=CN1C1CCCCN(C(CCC(N)=O)C(=O)O)C1=O (centres undefined),–,-18.7% [at 15.1 µM] (inactive),–
C#C[C@]1(O)CC[C@H]2[C@@H]3CCC4=C/C(=N/O)CC[C@@H]4[C@H]3CC[C@@]21CC,inactive; activator,–,–
C[C@]12C=CC(=O)C=C1CC[C@@H]1[C@@H]2[C@@H](O)C[C@@]2(C)[C@H]1CC[C@]2(O)C(=O)COC(=O)CCC(=O)O,–,16.3% (inactive),–
CC(C)C1(O[C@@H]2O[C@H](CO)[C@@H](O)[C@H](O)[C@H]2O)CC=C(CO)CC1 (some centres undefined),–,-16.8% [at 33.1 µM] (inactive),–
CC1(C)CCC(C)(C)c2cc([C@@H](O)C(=O)Nc3ccc(C(=O)O)cc3F)ccc21,–,–,14.1 µM (active)
COC(=O)C1C(CC(C)=O)C=CC(O)C12Oc1cc(C)cc(O)c1C2=O (centres undefined),inactive [at 33.1 µM],–,–
CC(=O)N[C@H]1[C@H](O[C@H]2CC[C@@]3(C)C(CC[C@]4(C)C3CC=C3C5CC(C)(C)CC[C@]5(C(=O)O)[C@H](O[C@@H]5O[C@H](CO)[C@@H](O)[C@H](O)[C@H]5O)C[C@]34C)C2(C)C)O[C@H](CO[C@@H]2OC[C@H](O)[C@H](O)[C@H]2O[C@@H]2OC[C@@H](O)[C@H](O)[C@H]2O)[C@@H](O)[C@@H]1O (some centres undefined),–,-1.46% [at 15.1 µM] (inactive),–
CN(C)c1cccc(-c2c3c(=O)n(-c4ccccc4Cl)[nH]c3cc(=O)n2C)c1,–,11.5% (inactive),–
CC1CCCC2OC2C(=O)c2c(O)cc(O)cc2CC(=O)O1 (centres undefined),inactive,–,–
COc1ccc2cc(OCC3(C(=O)O)CN(C(=O)c4ccc(F)cc4)C3)ccc2c1,–,-24.5% (inactive),–
C/C(=C\CO)CC/C=C(\C)C(=O)O[C@H]1[C@H](OC2OC=C(C(=O)O)C3CCC(C)(O)C23)O[C@H](CO)[C@@H](O)[C@@H]1O (some centres undefined),–,-17.3% [at 33.1 µM] (inactive),–
CC1CCC2C(C)(C)C(O)CCC2(C)C12Cc1c(O)cc3c(c1O2)CN=C3N (centres undefined),–,-10.7% [at 33.1 µM] (inactive),–
CC1CCC2(C)C(CC(O)C(O)C23CO3)C1(C)CCC1=CC(O)OC1=O (centres undefined),inactive [at 33.1 µM],–,–
COC(=O)CC[C@@H](C)[C@H]1CC[C@H]2[C@@H]3CC(=O)[C@H]4C[C@H](OC(C)=O)CC[C@]4(C)[C@H]3CC[C@]12C,inactive,–,–

# Reference: PubChem BioAssay (NCATS)
